Source: PubChem BioAssay (Tox21)
Unmarked numbers belong to inactive results. Inconclusive results are not listed. Where a call stands in place of a potency, no number is given. Calls of active or inactive are those of the source. Unless noted, the call rests on the fitted dose curve.

Key:
[1] = Nuclear factor erythroid 2-related factor 2/antioxidant responsive element (Nrf2/ARE) small molecule agonists: qHTS cell viability counter screen in human keratinocytes (AID 1919968; active means well fitted curve in the direction sought with a large enough effect in the repeat runs; an effect the other way counts as inactive or inconclusive; further: nearly all actives have a fitted effect of over 55% in size)
Summary of the method: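 HaCaT ARE reporter line, 1,500 cells/well; 5 h settle, 37 C/5% CO2; cpd in DMSO pinned; 23 h exposure; CellTiter-Fluor, 1 h; fluorescence.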

[2] = Nuclear factor erythroid 2-related factor 2/antioxidant responsive element (Nrf2/ARE) small molecule agonists: luciferase reporter gene qHTS assay in human keratinocytes (AID 1919969); further: nearly all actives have a fitted effect of over 35% in size; further: potency means the concentration at half of the fitted maximal effect
[3] = target: Gonadotropin-releasing hormone receptor (Homo sapiens) (UniProt P30968); experiment: Human gonadotropin-releasing hormone receptor (GnRHR) small molecule agonists, calcium flux assay in GnRHR-HEK293 cells (AID 1920063); further: nearly all actives have a fitted effect of over 35% in size
Sequence of Gonadotropin-releasing hormone receptor (Homo sapiens) (P30968 whole entry, looked up): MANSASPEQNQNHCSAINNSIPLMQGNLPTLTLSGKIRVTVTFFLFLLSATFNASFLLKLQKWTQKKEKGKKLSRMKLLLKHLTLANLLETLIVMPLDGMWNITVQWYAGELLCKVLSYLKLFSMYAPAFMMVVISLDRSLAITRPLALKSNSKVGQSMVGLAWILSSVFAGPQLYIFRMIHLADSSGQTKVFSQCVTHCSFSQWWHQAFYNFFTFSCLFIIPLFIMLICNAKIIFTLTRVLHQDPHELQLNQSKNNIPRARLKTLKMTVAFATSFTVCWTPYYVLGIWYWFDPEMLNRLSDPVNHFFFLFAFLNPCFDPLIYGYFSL
Summary of the method: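 GnRHR-HEK293, 1500 cells/well, 18 h 37 C/5% CO2; Ca dye 1 h 37 C; cpd pinned (DMSO), agonist mode; kinetic FL 480/540, 3 min, 1 s reads; 15 conc, n=3.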

[4] = target: KiSS-1 receptor (Homo sapiens) (UniProt Q969F8); experiment: Human kisspeptin (KISS1R) small molecule agonists, calcium flux assay in KISS1R-HEK293 cells (AID 1920064; active means well fitted curve in the direction sought with a large enough effect in the repeat runs; an effect the other way counts as inactive or inconclusive)
Sequence of KiSS-1 receptor (Homo sapiens) (Q969F8 whole entry, looked up): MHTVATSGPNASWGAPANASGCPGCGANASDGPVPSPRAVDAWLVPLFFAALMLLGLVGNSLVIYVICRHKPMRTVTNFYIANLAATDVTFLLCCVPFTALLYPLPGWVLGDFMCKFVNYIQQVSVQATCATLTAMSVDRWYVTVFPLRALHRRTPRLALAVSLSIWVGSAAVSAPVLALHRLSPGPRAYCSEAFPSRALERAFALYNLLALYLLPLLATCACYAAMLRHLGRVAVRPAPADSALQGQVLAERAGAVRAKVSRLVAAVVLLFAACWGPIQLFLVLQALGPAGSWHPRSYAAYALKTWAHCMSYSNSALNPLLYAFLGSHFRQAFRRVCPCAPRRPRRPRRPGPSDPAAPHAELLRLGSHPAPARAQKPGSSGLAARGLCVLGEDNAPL
Summary of the method: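 Stable human KISS1R HEK293 line; 18 h plating, 37 C/5% CO2; calcium dye 1 h 37 C; compound pin transfer; kinetic fluorescence Ex/Em 480/540, 3 min.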

[5] = G protein-coupled receptor (GPCR) small molecule agonists, calcium flux assay: HEK293 wild type cell line counter screen (AID 1920065)
Summary of the method: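 Kinetic fluorescence at Ex/Em 480/540, recorded every second over 3 min, served as the read-out after compound addition. Each compound was tested at 15 concentrations in triplicate on cells pre-loaded with calcium dye for 1 h.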

[6] = p53 small molecule agonists, cell-based qHTS assay with human liver microsomes (AID 1963577);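 further: p53 response element beta-lactamase reporter cells with liver microsomes plus NADPH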
Summary of the method: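 HLM-supplemented p53RE-bla reporter assay: 16 h compound exposure at 37 C, microsomes and NADPH each 0.5 mg/mL final, read by fluorescence intensity.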

[7] = p53 small molecule agonists, cell-based qHTS assay with rat liver microsomes (AID 1963578)
Summary of the method: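 Quantitative HTS of the Tox21 10K library: p53RE-bla cells, rat liver microsomes plus NADPH at 0.5 mg/mL final each, 16 h at 37 C, beta-lactamase fluorescence detection.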

[8] = p53 small molecule agonists, cell-based qHTS assay with human liver microsomes: qHTS cell viability counter screen (AID 1963579); further: nearly all actives have a fitted effect of over 45% in size; further: potency means the concentration at half of the fitted maximal effect
Summary of the method: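 Viability of p53RE-bla cells is measured as CellTiter-Glo luminescence following a 16 h, 37 C incubation with compound, liver microsomes from human donors and NADPH.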

[9] = p53 small molecule agonists, cell-based qHTS assay with rat liver microsomes: qHTS cell viability counter screen (AID 1963580); further: nearly all actives have a fitted effect of over 45% in size
Summary of the method: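 Viability is assessed in parallel with the p53 reporter read: HCT-116 p53RE-bla cells receive compounds plus rat microsomes and NADPH (0.5 mg/mL final apiece), incubate 16 h at 37 C, and then CellTiter-Glo luminescence is recorded.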

[10] = cAMP Responsive Elements (CRE) small molecule agonists, cell-based qHTS assay (AID 1963590)
Summary of the method: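 HEK 293T CRE-bla, 2,000 cells/well, 18 h preincubation 37 C/5% CO2; cpds (DMSO) pinned, 3 h; LiveBLAzer B/G FRET substrate, 2 h RT.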

[11] = cAMP Responsive Elements (CRE) small molecule antagonists, cell-based qHTS assay (AID 1963591; active means well fitted inhibition curve with a large enough effect in the signal ratio in the repeat runs, not every such curve was filed as active; the % refers to the signal ratio)
Summary of the method: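 Beta-lactamase reporter read by FRET substrate (LiveBLAzer B/G) after 2 h at room temperature. CRE-bla HEK293T cells had received compound plus 0.25 uM (final) NKH477 for 3 h at 37 °C.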

[12] = target: D(2) dopamine receptor (Homo sapiens) (UniProt P14416); experiment: Dopamine D2 receptor (DRD2) small molecule agonists, cell-based qHTS assay (AID 1963594); further: nearly all actives have a fitted effect of over 35% in size
Sequence of D(2) dopamine receptor (Homo sapiens) (P14416 whole entry, looked up): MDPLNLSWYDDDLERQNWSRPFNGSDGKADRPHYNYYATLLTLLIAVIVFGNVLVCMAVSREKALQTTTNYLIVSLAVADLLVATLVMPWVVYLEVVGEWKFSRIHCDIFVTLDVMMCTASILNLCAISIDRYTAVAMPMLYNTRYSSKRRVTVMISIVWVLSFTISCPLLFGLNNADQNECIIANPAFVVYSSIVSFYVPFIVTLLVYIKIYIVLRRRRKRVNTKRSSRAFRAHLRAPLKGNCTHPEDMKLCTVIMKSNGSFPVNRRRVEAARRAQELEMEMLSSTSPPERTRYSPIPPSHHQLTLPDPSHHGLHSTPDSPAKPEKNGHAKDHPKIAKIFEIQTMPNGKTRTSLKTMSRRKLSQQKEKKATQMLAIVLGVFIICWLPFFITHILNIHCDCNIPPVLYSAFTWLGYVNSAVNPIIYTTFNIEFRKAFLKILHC
Summary of the method: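 HEK293 cells stably expressing human DRD2, pre-treated with PDE inhibitor Ro20-1724 (0.1 mM final) and compound 10 min at room temperature, then stimulated with NKH477 (200nM […]) for 30 min. cAMP read by HTRF (665/620 nm).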

[13] = target: D(2) dopamine receptor (Homo sapiens) (UniProt P14416); experiment: Dopamine D2 receptor (DRD2) small molecule antagonists, cell-based qHTS assay (AID 1963595; active means well fitted inhibition curve with a large enough effect in the signal ratio in the repeat runs, with a control signal flat; the % refers to the signal ratio; further: potency means the concentration at half of the fitted maximal effect)
Summary of the method: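 DRD2-HEK293; 0.1 mM Ro20-1724; cpd 10 min RT; NKH477 200 nM + quinpirole 12 nM, 30 min RT; HTRF cAMP (cAMP-d2/anti-cAMP cryptate), 665/620 nm ratio after 1 h.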

[14] = target: 5-hydroxytryptamine receptor 2A (Homo sapiens) (UniProt P28223); experiment: 5-hydroxytryptamine receptor 2A (HTR2A) small molecule agonists, cell-based qHTS assay (AID 1963587); further: nearly all actives have a fitted effect of over 30% in size
Sequence of 5-hydroxytryptamine receptor 2A (Homo sapiens) (P28223 whole entry, looked up): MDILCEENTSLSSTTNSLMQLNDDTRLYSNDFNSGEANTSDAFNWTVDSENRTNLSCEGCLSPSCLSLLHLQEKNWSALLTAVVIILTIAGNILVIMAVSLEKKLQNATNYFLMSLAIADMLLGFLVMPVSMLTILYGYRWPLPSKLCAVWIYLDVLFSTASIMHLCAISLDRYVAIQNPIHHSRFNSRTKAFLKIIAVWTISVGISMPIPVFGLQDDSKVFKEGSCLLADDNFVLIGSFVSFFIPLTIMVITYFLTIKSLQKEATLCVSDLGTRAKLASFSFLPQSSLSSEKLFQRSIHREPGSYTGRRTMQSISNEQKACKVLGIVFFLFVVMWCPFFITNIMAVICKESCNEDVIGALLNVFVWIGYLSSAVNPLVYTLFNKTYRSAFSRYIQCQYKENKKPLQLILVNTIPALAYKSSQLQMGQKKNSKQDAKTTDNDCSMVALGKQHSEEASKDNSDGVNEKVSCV
Summary of the method: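 CHO cells stably expressing human HTR2A, plated 18 h, loaded with calcium dye 1 h at 37 C. Agonist mode: compounds added and intracellular calcium fluorescence recorded kinetically for 2 min at 1 sec intervals.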

[15] = target: Muscarinic acetylcholine receptor M1 (Homo sapiens) (UniProt P11229); experiment: Cholinergic receptor muscarinic 1 (CHRM1) small molecule antagonists, cell-based qHTS assay (AID 1963588); further: nearly all actives have a fitted effect of over 40% in size
Sequence of Muscarinic acetylcholine receptor M1 (Homo sapiens) (P11229 whole entry, looked up): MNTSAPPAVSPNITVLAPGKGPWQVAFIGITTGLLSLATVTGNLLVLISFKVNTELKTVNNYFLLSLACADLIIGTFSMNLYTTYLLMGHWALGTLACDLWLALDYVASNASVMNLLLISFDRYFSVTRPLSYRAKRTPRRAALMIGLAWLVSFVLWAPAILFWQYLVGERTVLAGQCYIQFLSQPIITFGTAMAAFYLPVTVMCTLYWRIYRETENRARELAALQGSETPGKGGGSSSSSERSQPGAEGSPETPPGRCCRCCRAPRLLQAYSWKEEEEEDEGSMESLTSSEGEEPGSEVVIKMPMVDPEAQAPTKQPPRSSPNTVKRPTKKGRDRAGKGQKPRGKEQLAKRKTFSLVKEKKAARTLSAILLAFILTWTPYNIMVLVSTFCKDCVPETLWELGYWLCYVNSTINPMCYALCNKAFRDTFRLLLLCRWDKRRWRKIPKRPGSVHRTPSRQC
Summary of the method: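 CHRM1-CHO calcium-flux assay, antagonist mode. Cells were seeded 18 h, dye-loaded 1 h at 37 C and given compound for 5 min at RT, then acetylcholine was added at 50nM. FDSS fluorescence was read 3 min; 15 concentrations, three runs.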

[16] = target: Muscarinic acetylcholine receptor M1 (Homo sapiens) (UniProt P11229); experiment: Cholinergic receptor muscarinic 1 (CHRM1) small molecule agonists, cell-based qHTS assay (AID 1963589); further: nearly all actives have a fitted effect of over 35% in size
Summary of the method: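 Human M1 in stable CHO line; 18 h plating, 1 h dye load 37 C; cpd added (agonist mode); Ca2+ fluorescence kinetic read, 1 s intervals; 15 conc, 3 runs.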

[17] = target: Beta-2 adrenergic receptor (Homo sapiens) (UniProt P07550); experiment: Adrenergic beta2 receptor (ADRB2) small molecule antagonists, cell-based qHTS assay (AID 1963592); further: series mostly up to about 92 µM; nearly all actives have a fitted effect of over 50% in size
Sequence of Beta-2 adrenergic receptor (Homo sapiens) (P07550 whole entry, looked up): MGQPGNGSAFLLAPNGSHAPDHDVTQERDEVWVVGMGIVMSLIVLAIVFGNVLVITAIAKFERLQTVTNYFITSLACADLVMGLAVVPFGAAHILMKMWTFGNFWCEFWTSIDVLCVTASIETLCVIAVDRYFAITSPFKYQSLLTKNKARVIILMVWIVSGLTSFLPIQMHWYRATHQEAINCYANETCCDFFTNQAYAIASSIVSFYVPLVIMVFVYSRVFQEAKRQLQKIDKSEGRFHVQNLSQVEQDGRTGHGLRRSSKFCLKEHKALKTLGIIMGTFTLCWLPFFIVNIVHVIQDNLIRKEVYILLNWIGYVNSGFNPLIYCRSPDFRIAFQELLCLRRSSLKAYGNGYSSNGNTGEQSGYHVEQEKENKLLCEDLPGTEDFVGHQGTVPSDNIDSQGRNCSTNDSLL
Summary of the method: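 Cells (CHO, stable ADRB2 overexpression) incubated 18-20hr at 37C; compounds added from DMSO; agonist mix (1nM isoproterenol, 100uM IBMX, 25uM Ro-20-1724) added; 0.5hr RT; d2-cAMP and anti-cAMP-cryptate added; 1hr RT; 665/615 nm read.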

[18] = target: Beta-2 adrenergic receptor (Homo sapiens) (UniProt P07550); experiment: Adrenergic beta2 receptor (ADRB2) small molecule agonists, cell-based qHTS assay (AID 1963593);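 further: CHO cells stably overexpressing human ADRB2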
Summary of the method: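 CHO cells stably over-expressing ADRB2 were plated overnight at 37C, then dosed with compounds plus a stimulation mix containing 100uM IBMX and 25uM Ro-20-1724 for 0.5hr at room temperature. cAMP was measured by HTRF competition, 1hr.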

[19] = p53 small molecule agonists, cell-based qHTS assay (AID 1963582; active means well fitted activation curve with a large enough effect in the signal ratio in the repeat runs, not every such curve was filed as active; the % refers to the signal ratio)
Summary of the method: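 Reporter line: p53RE-bla. Pre-incubation 5 h, 37 C, 5% CO2; compound (DMSO, pin tool) 16 h, 37 C; B/G FRET substrate 2 h RT; fluorescence intensity read.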

[20] = target: 5-hydroxytryptamine receptor 2A (Homo sapiens) (UniProt P28223); experiment: 5-hydroxytryptamine receptor 2A (HTR2A) small molecule antagonists, cell-based qHTS assay (AID 1963586); further: nearly all actives have a fitted effect of over 45% in size
Summary of the method: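 Antagonist-mode intracellular calcium assay: DOI (4 nM) added after 5 min compound pre-incubation at room temperature to dye-loaded HTR2A-CHO cells. Fluorescence followed for 3 min, sampled every second.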

CN(C)CCCN1c2ccccc2Sc2ccccc21
Potency [1]: inactive
Potency [2]: inactive
Potency [3]: inactive
outcome [4]: inactive
outcome [5]: inactive
Potency [6]: inactive
Potency [7]: inactive
Potency [8]: inactive
Potency [9]: inactive
Potency [10]: inactive
Potency [11]: inactive
Potency [12]: inactive
Potency [13]: 29.8 µM (active)

CCN(CC)CCOC(=O)C(Cc1cccc2ccccc12)CC1CCCO1 (stereo unspecified)
Potency [1]: inactive
Potency [2]: inactive
Potency [3]: inactive
outcome [4]: inactive
outcome [5]: inactive
Potency [6]: inactive
Potency [7]: inactive
Potency [8]: inactive
Potency [9]: inactive
Potency [14]: inactive
Potency [15]: inactive
Potency [16]: inactive
Potency [10]: inactive
Potency [17]: inactive
Potency [18]: inactive
Potency [12]: inactive
Potency [13]: inactive

C=CC(=C)CC/C=C(\C)CCC=C(C)C
activity change, negative = cytotoxicity [1]: -0.584% [at 19 µM]
activity, positive = activation [2]: 7.55% [at 19 µM]
activity change [3]: 1.61% [at 11.8 µM, hits give high values]
activation [4]: 5.69% [at 15.8 µM]
activation [5]: -1.2% [at 11.8 µM]
activation [6]: -0.261% [at 13.5 µM]
activation [7]: 0.56% [at 13.6 µM]
activity change, negative = cytotoxicity [8]: 1.39% [at 13.5 µM]
activation [19]: -2.41% [at 13.5 µM]
activity, negative = inhibition [20]: 22.2% [at 12.7 µM]
activation [14]: 6.61% [at 15.9 µM]
activity, negative = inhibition [15]: -6.65% [at 12.6 µM]
activation [16]: -0.116% [at 15.8 µM]
activation [10]: 0.237% [at 19 µM]
activity change, negative = inhibition [11]: 1.53% [at 18.9 µM]
activity change, negative = inhibition [17]: 10.9% [at 19 µM]
Potency [18]: inactive
activation [12]: -0.761% [at 19 µM]
activity change, negative = inhibition [13]: -0.805% [at 18.9 µM]

O=C(NCCCN1CCOCC1)c1ccc(Cl)cc1
Potency [1]: inactive
Potency [2]: inactive
Potency [3]: inactive
outcome [4]: inactive
outcome [5]: inactive
Potency [6]: inactive
Potency [7]: inactive
Potency [8]: inactive
Potency [19]: inactive
Potency [20]: inactive
Potency [14]: inactive
Potency [15]: inactive
Potency [16]: inactive
Potency [10]: inactive
Potency [11]: inactive
Potency [17]: inactive
Potency [12]: inactive
Potency [13]: inactive

CCc1cc(Cl)c(OC)c(C(=O)NC[C@@H]2CCCN2CC)c1O
Potency [1]: inactive
Potency [2]: inactive
Potency [3]: inactive
outcome [4]: inactive
outcome [5]: inactive
Potency [6]: inactive
Potency [7]: inactive
Potency [8]: inactive
Potency [9]: inactive
Potency [15]: inactive
Potency [16]: inactive
Potency [11]: inactive
Potency [12]: inactive
Potency [13]: 0.0033 µM (active)

COc1ccc2c(c1)C(=O)N(CCc1ccc(S(=O)(=O)NC(=O)NC3CCCCC3)cc1)C(=O)C2(C)C
Potency [1]: inactive
Potency [2]: inactive
Potency [3]: inactive
outcome [4]: inactive
outcome [5]: inactive
Potency [6]: inactive
Potency [7]: inactive
Potency [8]: inactive
Potency [9]: inactive
Potency [14]: inactive
Potency [15]: inactive
Potency [16]: inactive
Potency [17]: inactive
Potency [18]: inactive
Potency [12]: inactive
Potency [13]: inactive

Cc1ccc(C=O)s1
Potency [1]: inactive
Potency [2]: 68.6 µM (active)
Potency [3]: inactive
outcome [4]: inactive
outcome [5]: inactive
Potency [6]: inactive
Potency [7]: inactive
Potency [8]: 40.8 µM (active)
Potency [19]: inactive
Potency [20]: inactive
Potency [14]: inactive
Potency [15]: inactive
Potency [16]: inactive
Potency [10]: inactive
Potency [11]: inactive
Potency [17]: inactive
Potency [18]: inactive
Potency [12]: inactive
Potency [13]: inactive
